Hits are enriched below; roughly 3.8% of the tested compounds scored in any of these assays.
KCNH2 3.1 inh = inhibitors of human KCNH2 3.1 potassium channel isoform. activity change, % (tested at about 1.8 µM). hit rate 0.95% among 340,000. U2OS KCNH2 3.1, thallium flux FluxOr; active compounds read low. AID 720553;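 active means maximum activity change below -70%; inconclusive means maximum activity change from -70% to -50%; inactive means maximum activity change above -50%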;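 further: thallium influx rate constant from kinetic fluorescence after stimulation buffer; on the % scale 0 is the no-effect control and ±100 the full control effect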
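Thallium flux read-out: FluxOr dye with Red40 quencher in HBSS/HEPES, 45 min at RT. Rate constants from kinetic reads were normalized to positive and negative DMSO controls. Cells: U2OS virally expressing the 3.1 isoform.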
PLK1 PBD block = PLK1 (human) polo-box domain binding inhibition; Potency, µM, for inactives: max response, negative = inhibition, actives largely listed as inhibitors; P53350; Plk1 PBD binding of FITC phosphopeptide, fluorescence polarization; hit rate 2.8% among 360,000; further: potency means the concentration at half of the fitted maximal effect; series mostly up to about 57 µM; on the % scale 0 is the no-effect control and ±100 the full control effect; nearly all actives have a fitted effect of over 65% in size
KCNH2 WT inh = inhibitors of human wildtype KCNH2 potassium channel. Q12809. U2OS, BacMam KCNH2, thallium flux FluxOr; active compounds read low. activity change, % at 1.84 µM. hit rate 0.37% among 340,000. AID 720551;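 active means maximum activity change below -70%; inconclusive means maximum activity change between -70% and -50%; inactive means maximum activity change above -50%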; further: on the % scale 0 is the no-effect control and ±100 the full control effect
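U2OS cells transduced with wild-type KCNH2 virus are loaded with FluxOr dye for 45 min, and thallium flux is measured in kinetic reads before and after stimulation buffer. Rate constants are normalized to DMSO controls.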
MBNL1-CUG inh = inhibitors of human MBNL1 binding to CUG repeat RNA; Q9NR56; TR-FRET MBNL1-His/biotin-(CUG)12 binding, 665/545 ratio; Potency, µM (titrated, usually from 57.5 µM), without a hit: at the top dose activity change, negative = inhibition, hits mostly inhibitors; hit rate 0.036% among 280,000; AID 2675; active means well fitted inhibition curve with a large enough effect in the signal ratio, with a control signal flat, not every such curve was filed as active; inconclusive means small, poorly fitted or top-dose-only effect, or effect the other way, or a change in a side signal; inactive means no such curve, though single readings can be large or run the other way; the % refers to the signal ratio; further: potency means the concentration at half of the fitted maximal effect; on the % scale 0 is the no-effect control and ±100 the full control effect
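Compound titration spanned 92 nM–58 uM against the MBNL1-His/biotin-(CUG)12 complex. After 60 min at room temperature with 5 nM streptavidin-XL665 and 0.055 ng/ul terbium anti-His, ratiometric 665/545 nm emission (Ex 340 nm) normalized to controls.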
CBFb-RUNX1 inh = CBF-beta/RUNX1 interaction disruption; AlphaScreen CBFb-His/RUNX1-biotin binding, biochemical; 230,000 tested, under 10 active; Q01196+Q13951; Potency, µM (highest dose often 59.8 µM), inactives show at the top dose activity, negative = inhibition, most hits filed as inhibitors; further: % of control where 0% means no effect
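Bead-based AlphaScreen assay; binding partners His-tagged CBF-beta and biotinylated RUNX1 at 30 nM each. Compound exposure 15 min after a 20-min protein preincubation; bead step 90 min; all steps at room temperature.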
VDR inhibitor = vitamin D3 receptor (human) inhibition; VDR-SRC2-3 peptide fluorescence polarization, 2 h; hit rate 0.93% among 400,000; Potency, µM, for the others: max response, negative = inhibition, usual class: inhibitors; P11473; further: potency means the concentration at half of the fitted maximal effect; on the % scale 0 is the no-effect control and ±100 the full control effect
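After 23 nl compound addition and a short centrifugation, plates sat for 2 hours at ambient temperature; polarization of fluorescence then indicated loss of VDR binding to peptide SRC2-3.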
An asterisk follows results filed as active; ? = inconclusive; . = no result shown; [ ] = another dose, or the depositor's remark. Unless noted, the call rests on the fitted dose curve; in most records, active means well fitted curve in the direction sought with a large enough effect; inconclusive means small, poorly fitted or top-dose-only effect, or another doubt; inactive means no such curve, though single readings can be large; an effect the other way counts as inactive or inconclusive.

SMILES | KCNH2 3.1 inh | PLK1 PBD block | KCNH2 WT inh | MBNL1-CUG inh | CBFb-RUNX1 inh | VDR inhibitor
COc1ccc(Cc2c(C)nn(-c3nc(C)c(C(=O)Nc4cccc(C(C)=O)c4)s3)c2C)cc1 | . | . | . | . | . | 5%
O=S(=O)(CCN(CCS(=O)(=O)C(F)(F)F)CC1CCCO1)C(F)(F)F (stereo unspecified) | 6 | 27µM* | -8 | 11% | -4% | ?
Cc1c(CN2CCC(CO)(Cc3ccccc3)CC2)c2ccccc2n1C | 5 | 3% | 38 | -6% | -2% | -6%
CCSc1ncc(Cl)c(C(=O)Nc2ccc(S(=O)(=O)Nc3ncccn3)cc2)n1 | -3 | -6% | 0 | 7% | . | -7%
C=CCSC[C@@H]1Nc2cc(Cl)c(S(N)(=O)=O)cc2S(=O)(=O)N1 | . | . | . | . | 28%[21.7 µM] | -6%
CNc1nc(-c2ccc3c(c2)OCO3)nc2ccccc12 | . | . | . | . | . | 1%
Cn1c(N2CCN(C(c3ccccc3)c3ccccc3)CC2)nc2ccccc21 | -86* | -11% | -48 | 4% | . | -12%
CN(C)c1ccc(NC(=O)N2CCOCC2)cc1 | -6 | -6% | 3 | 7% | -13% | 14µM*
Fc1ccc(-n2cc(CNCCc3ccccn3)c(-c3ccccc3Cl)n2)cc1 | -115* | -6% | -47 | 0% | -2% | -4%
CCc1ccc(NC(=O)CCNC(=O)Cn2cnc3ccccc3c2=O)cc1 | -4 | 30µM* | -3 | -4% | . | ?
O=C1CN(C(=O)C2CCCCC2)C(c2ccccc2)c2cc(F)ccc2N1 (stereo unspecified) | . | . | . | . | . | -9%
C[C@H](N)C(=O)N[C@@H](C)P(=O)(O)O | . | . | . | . | . | 4%
CCC(C)NC(=O)CCSc1nc(-c2ccc(OC)cc2)cc(C(F)(F)F)n1 (stereo unspecified) | . | . | . | . | . | -1%
CCc1cc(C(=O)N2CCc3c([nH]c4ccccc34)C2c2ccc(OC)cc2F)no1 (stereo unspecified) | -26 | 24µM* | 0 | -10% | -2% | -16%
Cc1ccccc1OCC(O)Cn1c(SC(C)C)nc2c1c(=O)[nH]c(=O)n2C (stereo unspecified) | 7 | 30µM* | -14 | 0% | 6% | ?
O=C(NCCc1ccccc1)c1ccc(-c2ccccc2C(F)(F)F)o1 | -214* | -17% | 1 | -16% | -8%[2.36 µM] | ?
COc1ccc(-c2noc(CSc3nnc(Cc4ccccc4)n3-c3ccc(Cl)cc3)n2)cc1 | -8 | 2% | -4 | -11% | -6% | 11%
CCOC(=O)C1=C(C)N=c2sc(=Cc3cc(Cl)c(OCC(=O)O)c(Cl)c3)c(=O)n2C1c1cccc(OC)c1 (stereo unspecified) | . | 27µM* | . | . | . | .
Cc1ccc(SCC(=O)Nc2cc(C)on2)cc1 | -23 | ? | -3 | 0% | 0% | -15%
CC(C)c1ccc(N2C(=O)CC(Sc3ncn[nH]3)C2=O)cc1 (stereo unspecified) | 14 | 27µM* | -8 | 0% | -4% | 19%
Cc1ccc2c(=O)cc(C(=O)Nc3ccc(S(=O)(=O)N4CCCCCC4)cc3)oc2c1 | . | . | . | . | . | -7%
CCC1C(=O)CC(c2ccc([N+](=O)[O-])cc2)NC1c1ccc([N+](=O)[O-])cc1 (stereo unspecified) | -79* | -2% | -14 | ? | 6% | -21%
Cc1ccc2nc(N3C(=O)C(O)=C(C(=O)c4ccco4)C3c3ccc(O)cc3)sc2c1 (stereo unspecified) | . | . | . | 26% | . | .
CC(C)CCNC(=O)c1cccc(C(=O)NCCC(C)C)c1 | -2 | 24µM* | 1 | -5% | 0% | -14%
O=C(CSc1nnc(CNc2cccc(C(F)(F)F)c2)n1Cc1ccco1)NCc1ccco1 | -14 | 30µM* | -14 | -1% | ? | 0%

Compound activity from PubChem.
